# Reference: paper PMC7862700, “An all-to-all approach to the identification of sequence-specific readers for epigenetic DNA modifications on cytosine”
# What was measured:
# Assay in all cases: DAPPL (digital affinity profiling via proximity ligation, sequencing); 10 mM Tris-HCl pH 7.5, 50 mM NaCl, 1 mM DTT, 4% glycerol, room temperature, 30 min; GST-TFs on glutathione beads, 16-mer random dsDNA library, 0.1% formaldehyde crosslink after washing; high values mean tight binding
# FEV = molecular target: T1, FEV (Homo sapiens, UniProt Q99581 1-238); conditions: protein: recombinant; tags: N-terminal GST; dsDNA, one strand shown
# T1 sequence: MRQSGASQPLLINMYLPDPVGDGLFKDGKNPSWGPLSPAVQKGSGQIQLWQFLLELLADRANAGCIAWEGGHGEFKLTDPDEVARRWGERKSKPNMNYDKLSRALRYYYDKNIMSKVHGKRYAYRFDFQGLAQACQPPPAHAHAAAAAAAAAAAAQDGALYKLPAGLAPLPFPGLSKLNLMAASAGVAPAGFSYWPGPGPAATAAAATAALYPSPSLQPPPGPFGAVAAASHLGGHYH
# In short: (§1)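 Human transcription factors were made in yeast as GST fusions, captured on glutathione beads and barcoded with DNA. With a tag-only sample included, the pool was incubated with 200 nmole of a random double-stranded 16-mer DNA library in Tris/NaCl/DTT/glycerol buffer at room temperature for 30 min, then crosslinked with 0.1% formaldehyde after washing, ligated by proximity, amplified and sequenced. For binding signal, each hexamer's read frequency for a factor is divided by its frequency for the tag-only sample.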
# ETV5 = ETV5 (Homo sapiens, UniProt P41161 1-510); conditions: protein: recombinant; tags: N-terminal GST; dsDNA, one strand shown
# Chain of ETV5 (P41161 whole entry): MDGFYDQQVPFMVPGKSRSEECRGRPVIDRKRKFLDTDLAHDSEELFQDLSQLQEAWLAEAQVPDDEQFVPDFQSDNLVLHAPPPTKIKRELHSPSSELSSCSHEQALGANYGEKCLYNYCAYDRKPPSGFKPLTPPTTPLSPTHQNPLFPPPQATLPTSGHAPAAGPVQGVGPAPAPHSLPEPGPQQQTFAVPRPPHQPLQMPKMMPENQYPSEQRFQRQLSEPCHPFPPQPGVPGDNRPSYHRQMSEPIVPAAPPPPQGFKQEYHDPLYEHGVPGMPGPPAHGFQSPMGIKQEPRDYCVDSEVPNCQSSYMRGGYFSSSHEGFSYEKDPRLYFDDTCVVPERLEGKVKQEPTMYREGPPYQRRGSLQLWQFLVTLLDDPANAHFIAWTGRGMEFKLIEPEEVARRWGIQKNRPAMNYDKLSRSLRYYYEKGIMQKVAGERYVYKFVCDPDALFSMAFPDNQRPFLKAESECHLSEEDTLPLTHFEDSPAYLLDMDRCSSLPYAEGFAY
# In short: as §1
# HSF1 = HSF1 (Homo sapiens, UniProt Q00613 1-529); conditions: protein: recombinant; tags: N-terminal GST; chain copies: 3; dsDNA, one strand shown
# Chain of HSF1 (Q00613 whole entry): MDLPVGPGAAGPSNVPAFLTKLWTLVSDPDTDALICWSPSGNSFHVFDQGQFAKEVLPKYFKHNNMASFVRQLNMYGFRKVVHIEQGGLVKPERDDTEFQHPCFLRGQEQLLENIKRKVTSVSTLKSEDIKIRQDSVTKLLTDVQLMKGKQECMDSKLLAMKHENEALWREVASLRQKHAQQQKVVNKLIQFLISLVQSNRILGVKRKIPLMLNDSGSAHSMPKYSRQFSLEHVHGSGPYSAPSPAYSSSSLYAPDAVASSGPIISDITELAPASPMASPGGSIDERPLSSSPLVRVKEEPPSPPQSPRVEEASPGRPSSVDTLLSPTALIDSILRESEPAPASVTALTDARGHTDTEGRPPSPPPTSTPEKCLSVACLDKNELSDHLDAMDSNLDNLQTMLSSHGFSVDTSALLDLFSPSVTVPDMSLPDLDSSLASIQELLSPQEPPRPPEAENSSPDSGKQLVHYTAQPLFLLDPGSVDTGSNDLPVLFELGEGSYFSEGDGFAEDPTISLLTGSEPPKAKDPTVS
# In short: as §1
# SPIC = molecular target: T2, SPIC (Homo sapiens, UniProt Q8N5J4 1-248); conditions: protein: recombinant; tags: N-terminal GST; dsDNA, one strand shown
# T2 sequence: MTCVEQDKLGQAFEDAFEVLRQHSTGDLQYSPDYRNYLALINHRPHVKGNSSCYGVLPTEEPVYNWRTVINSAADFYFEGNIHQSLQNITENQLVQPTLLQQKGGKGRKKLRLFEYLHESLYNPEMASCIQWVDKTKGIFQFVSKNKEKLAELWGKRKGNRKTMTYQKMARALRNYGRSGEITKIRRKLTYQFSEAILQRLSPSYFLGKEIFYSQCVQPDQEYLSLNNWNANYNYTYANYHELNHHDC
# In short: as §1
# ELF4 = ELF4 (Homo sapiens, UniProt Q99607 1-663); conditions: protein: recombinant; tags: N-terminal GST; dsDNA, one strand shown
# Chain of ELF4 (Q99607 whole entry): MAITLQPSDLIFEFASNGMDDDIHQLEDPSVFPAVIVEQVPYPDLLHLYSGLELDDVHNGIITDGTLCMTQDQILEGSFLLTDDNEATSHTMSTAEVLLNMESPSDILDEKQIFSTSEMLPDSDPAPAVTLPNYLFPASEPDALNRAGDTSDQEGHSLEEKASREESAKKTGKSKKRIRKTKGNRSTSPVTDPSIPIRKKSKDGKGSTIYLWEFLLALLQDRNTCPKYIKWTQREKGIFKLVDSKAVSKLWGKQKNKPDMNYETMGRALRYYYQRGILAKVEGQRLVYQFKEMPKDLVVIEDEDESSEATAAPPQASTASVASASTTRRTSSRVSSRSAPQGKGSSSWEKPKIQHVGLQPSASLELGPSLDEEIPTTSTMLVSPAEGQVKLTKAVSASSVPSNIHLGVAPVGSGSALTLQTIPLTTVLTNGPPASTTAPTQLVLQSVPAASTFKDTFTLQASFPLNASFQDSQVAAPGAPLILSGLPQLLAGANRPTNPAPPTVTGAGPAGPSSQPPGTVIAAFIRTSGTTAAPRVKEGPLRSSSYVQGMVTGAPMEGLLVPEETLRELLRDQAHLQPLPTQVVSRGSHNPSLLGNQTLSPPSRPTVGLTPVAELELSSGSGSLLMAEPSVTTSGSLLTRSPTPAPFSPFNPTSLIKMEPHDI
# In short: as §1
# ELK4 = molecular target: T3, ELK4 (Homo sapiens, UniProt P28324-2 1-405); conditions: protein: recombinant; tags: N-terminal GST; dsDNA, one strand shown
# T3 sequence: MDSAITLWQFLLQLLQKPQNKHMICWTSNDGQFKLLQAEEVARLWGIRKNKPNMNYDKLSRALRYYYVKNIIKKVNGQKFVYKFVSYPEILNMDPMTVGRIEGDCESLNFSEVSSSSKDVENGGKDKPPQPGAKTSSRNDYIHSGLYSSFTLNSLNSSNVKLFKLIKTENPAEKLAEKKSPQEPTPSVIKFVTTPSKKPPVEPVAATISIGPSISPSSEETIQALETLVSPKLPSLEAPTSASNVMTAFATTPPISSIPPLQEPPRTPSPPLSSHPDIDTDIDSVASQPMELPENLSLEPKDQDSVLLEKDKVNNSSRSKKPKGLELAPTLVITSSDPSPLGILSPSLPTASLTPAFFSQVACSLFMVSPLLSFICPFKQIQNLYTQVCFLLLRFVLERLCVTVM
# In short: as §1
# ETV2 = molecular target: T4, ETV2 (Homo sapiens, UniProt O00321 1-342); conditions: protein: recombinant; tags: N-terminal GST; dsDNA, one strand shown
# T4 sequence: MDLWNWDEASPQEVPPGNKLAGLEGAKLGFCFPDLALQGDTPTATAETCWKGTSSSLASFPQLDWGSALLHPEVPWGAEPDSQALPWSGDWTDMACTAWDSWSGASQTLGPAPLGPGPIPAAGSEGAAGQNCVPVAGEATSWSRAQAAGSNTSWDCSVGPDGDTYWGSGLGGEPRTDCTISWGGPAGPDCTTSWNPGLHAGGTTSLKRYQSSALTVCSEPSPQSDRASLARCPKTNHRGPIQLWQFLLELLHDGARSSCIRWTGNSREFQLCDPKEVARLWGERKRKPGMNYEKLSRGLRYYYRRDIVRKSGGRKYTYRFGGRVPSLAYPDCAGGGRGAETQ
# In short: as §1
# ELF3 = molecular target: T5, ELF3 (Homo sapiens, UniProt P78545 1-371); conditions: protein: recombinant; tags: N-terminal GST; dsDNA, one strand shown
# T5 sequence: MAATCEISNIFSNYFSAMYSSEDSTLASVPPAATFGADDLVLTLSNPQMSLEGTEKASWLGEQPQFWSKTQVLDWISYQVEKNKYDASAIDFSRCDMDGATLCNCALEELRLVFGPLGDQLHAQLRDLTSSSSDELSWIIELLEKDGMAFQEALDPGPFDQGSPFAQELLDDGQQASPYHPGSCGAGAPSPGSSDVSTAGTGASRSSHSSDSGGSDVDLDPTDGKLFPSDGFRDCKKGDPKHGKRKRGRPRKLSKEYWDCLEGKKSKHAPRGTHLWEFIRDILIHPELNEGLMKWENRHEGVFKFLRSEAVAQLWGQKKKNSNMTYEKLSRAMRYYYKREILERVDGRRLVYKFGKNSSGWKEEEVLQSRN
# In short: as §1
# CRX = CRX (Homo sapiens, UniProt O43186 1-299); conditions: protein: recombinant; tags: N-terminal GST; dsDNA, one strand shown
# Chain of CRX (O43186 whole entry): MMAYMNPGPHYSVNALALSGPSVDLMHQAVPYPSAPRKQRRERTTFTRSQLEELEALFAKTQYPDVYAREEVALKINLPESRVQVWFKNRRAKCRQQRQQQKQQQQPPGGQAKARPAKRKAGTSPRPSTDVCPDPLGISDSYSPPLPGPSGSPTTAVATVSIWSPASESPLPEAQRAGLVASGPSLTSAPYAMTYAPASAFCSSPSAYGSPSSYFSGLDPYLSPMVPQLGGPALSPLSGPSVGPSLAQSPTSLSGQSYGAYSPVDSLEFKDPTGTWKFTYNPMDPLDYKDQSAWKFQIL
# In short: as §1
# ETV1 = ETV1 (Homo sapiens, UniProt P50549 1-477); conditions: protein: recombinant; tags: N-terminal GST; dsDNA, one strand shown
# Chain of ETV1 (P50549 whole entry): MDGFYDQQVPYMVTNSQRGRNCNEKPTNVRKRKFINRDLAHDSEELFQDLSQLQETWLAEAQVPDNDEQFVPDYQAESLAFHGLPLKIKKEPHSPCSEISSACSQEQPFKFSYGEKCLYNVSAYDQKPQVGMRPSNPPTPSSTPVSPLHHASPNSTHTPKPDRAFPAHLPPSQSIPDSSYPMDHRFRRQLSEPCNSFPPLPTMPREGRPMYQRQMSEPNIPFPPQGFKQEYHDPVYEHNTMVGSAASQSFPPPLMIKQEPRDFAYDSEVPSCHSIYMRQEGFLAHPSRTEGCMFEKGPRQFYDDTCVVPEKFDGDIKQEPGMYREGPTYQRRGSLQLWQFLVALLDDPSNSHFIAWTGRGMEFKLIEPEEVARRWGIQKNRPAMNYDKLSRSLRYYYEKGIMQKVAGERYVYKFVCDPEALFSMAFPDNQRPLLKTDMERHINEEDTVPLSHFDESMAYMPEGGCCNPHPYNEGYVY
# In short: as §1
# ERF = molecular target: T6, ERF (Homo sapiens, UniProt P50548 1-548); conditions: protein: recombinant; tags: N-terminal GST; dsDNA, one strand shown
# T6 sequence: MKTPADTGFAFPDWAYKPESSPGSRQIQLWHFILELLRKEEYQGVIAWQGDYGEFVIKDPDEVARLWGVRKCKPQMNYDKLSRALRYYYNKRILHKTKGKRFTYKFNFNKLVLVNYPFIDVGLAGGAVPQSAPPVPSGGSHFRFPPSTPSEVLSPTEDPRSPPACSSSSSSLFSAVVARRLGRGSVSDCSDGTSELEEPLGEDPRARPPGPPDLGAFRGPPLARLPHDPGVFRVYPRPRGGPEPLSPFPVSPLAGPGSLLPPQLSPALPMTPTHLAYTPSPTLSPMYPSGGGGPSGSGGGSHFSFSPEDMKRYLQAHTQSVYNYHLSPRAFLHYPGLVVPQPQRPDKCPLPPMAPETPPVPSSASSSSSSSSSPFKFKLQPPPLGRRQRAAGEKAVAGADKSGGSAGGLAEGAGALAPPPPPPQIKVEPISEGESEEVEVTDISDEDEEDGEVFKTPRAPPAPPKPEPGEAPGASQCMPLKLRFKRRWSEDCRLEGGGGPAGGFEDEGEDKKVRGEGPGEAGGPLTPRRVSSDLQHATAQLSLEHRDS
# In short: as §1
# ETV3L = molecular target: T7, ETV3L (Homo sapiens, UniProt Q6ZN32 1-361); conditions: protein: recombinant; tags: N-terminal GST; dsDNA, one strand shown
# T7 sequence: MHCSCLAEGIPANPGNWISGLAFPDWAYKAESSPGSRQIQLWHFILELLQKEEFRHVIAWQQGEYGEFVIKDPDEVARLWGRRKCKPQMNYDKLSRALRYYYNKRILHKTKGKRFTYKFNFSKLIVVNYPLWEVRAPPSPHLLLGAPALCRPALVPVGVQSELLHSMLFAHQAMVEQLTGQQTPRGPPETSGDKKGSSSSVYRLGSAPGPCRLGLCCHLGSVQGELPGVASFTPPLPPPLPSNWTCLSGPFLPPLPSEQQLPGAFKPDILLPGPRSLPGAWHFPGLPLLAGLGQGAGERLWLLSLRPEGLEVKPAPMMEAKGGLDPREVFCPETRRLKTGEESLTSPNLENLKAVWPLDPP
# In short: as §1
# ETS2 = molecular target: T8, ETS2 (Homo sapiens, UniProt P15036 1-469); conditions: protein: recombinant; tags: N-terminal GST; dsDNA, one strand shown
# T8 sequence: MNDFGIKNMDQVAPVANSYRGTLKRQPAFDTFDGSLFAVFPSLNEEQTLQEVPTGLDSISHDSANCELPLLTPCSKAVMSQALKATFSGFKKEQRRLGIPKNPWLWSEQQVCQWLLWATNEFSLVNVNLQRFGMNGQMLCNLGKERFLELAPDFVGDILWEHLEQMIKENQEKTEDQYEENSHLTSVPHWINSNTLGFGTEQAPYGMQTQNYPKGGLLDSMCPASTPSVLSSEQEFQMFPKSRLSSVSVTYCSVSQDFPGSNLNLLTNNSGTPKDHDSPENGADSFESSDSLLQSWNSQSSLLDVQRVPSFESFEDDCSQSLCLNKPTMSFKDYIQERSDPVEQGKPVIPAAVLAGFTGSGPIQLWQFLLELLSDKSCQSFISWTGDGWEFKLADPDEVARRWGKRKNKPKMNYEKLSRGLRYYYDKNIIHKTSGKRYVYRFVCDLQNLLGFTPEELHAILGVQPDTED
# In short: as §1
# SPDEF = molecular target: T9, SPDEF (Homo sapiens, UniProt O95238 1-335); conditions: protein: recombinant; tags: N-terminal GST; dsDNA, one strand shown
# T9 sequence: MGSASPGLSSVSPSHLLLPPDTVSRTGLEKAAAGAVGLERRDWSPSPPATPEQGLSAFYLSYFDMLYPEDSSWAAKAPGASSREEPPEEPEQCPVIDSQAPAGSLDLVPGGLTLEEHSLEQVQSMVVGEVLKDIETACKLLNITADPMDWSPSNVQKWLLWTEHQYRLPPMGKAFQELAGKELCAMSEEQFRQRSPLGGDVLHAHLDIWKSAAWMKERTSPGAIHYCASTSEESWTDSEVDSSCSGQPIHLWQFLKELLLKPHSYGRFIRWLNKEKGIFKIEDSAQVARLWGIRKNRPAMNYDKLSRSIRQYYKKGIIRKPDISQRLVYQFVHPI
# In short: as §1
# ETV7 = molecular target: T10, ETV7 (Homo sapiens, UniProt Q9Y603 1-341); conditions: protein: recombinant; tags: N-terminal GST; dsDNA, one strand shown
# T10 sequence: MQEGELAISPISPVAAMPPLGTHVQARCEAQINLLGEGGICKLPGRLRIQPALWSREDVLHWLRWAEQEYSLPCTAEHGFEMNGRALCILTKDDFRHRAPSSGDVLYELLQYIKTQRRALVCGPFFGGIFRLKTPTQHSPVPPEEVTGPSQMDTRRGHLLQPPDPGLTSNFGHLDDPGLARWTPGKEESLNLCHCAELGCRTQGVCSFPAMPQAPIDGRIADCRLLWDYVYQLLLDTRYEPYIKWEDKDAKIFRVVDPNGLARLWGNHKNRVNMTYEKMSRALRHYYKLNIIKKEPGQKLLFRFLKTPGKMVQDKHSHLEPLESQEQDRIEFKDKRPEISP
# In short: as §1
# ELF5 = molecular target: T11, ELF5 (Homo sapiens, UniProt Q9UKW6-2 1-255); conditions: protein: recombinant; tags: N-terminal GST; dsDNA, one strand shown
# T11 sequence: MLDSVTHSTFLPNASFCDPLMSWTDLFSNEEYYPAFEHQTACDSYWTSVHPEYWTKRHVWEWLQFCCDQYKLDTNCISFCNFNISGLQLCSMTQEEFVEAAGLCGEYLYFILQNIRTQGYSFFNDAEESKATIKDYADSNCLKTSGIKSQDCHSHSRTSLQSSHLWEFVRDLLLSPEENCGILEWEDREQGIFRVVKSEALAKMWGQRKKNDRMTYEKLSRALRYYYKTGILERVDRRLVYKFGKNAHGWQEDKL
# In short: as §1
# ETV3 = molecular target: T12, ETV3 (Homo sapiens, UniProt P41162-2 1-143); conditions: protein: recombinant; tags: N-terminal GST; dsDNA, one strand shown
# T12 sequence: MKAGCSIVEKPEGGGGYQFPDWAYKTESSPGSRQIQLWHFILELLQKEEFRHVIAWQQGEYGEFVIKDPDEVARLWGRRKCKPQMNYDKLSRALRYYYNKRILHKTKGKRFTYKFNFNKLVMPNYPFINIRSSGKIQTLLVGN
# In short: as §1
# ETV6 = ETV6 (Homo sapiens, UniProt P41212 1-452); conditions: protein: recombinant; tags: N-terminal GST; dsDNA, one strand shown
# Chain of ETV6 (P41212 whole entry): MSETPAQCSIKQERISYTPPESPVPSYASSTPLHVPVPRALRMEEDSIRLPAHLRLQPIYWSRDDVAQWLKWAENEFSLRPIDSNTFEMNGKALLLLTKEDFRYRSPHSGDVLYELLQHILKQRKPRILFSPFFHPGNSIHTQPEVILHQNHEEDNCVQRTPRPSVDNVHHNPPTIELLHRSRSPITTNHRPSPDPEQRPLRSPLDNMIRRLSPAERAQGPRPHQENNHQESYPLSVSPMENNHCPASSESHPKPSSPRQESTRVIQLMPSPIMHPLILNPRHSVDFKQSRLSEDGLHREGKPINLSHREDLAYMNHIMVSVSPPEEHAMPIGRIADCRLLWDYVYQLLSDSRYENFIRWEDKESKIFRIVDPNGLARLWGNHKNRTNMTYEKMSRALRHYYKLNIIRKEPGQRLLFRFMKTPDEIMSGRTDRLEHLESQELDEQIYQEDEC
# In short: as §1
sequence,measurement,setting,value
AATTTA,binding signal,FEV,"1.16 fold enrichment (6-mer frequency, TF over GST control)"
same,binding signal,ETV5,"1.27 fold enrichment (6-mer frequency, TF over GST control)"
same,binding signal,HSF1,"1.44 fold enrichment (6-mer frequency, TF over GST control)"
same,binding signal,SPIC,"1.21 fold enrichment (6-mer frequency, TF over GST control)"
same,binding signal,ELF4,"1.21 fold enrichment (6-mer frequency, TF over GST control)"
same,binding signal,ELK4,"1.22 fold enrichment (6-mer frequency, TF over GST control)"
same,binding signal,ETV2,"1.13 fold enrichment (6-mer frequency, TF over GST control)"
same,binding signal,ELF3,"1.36 fold enrichment (6-mer frequency, TF over GST control)"
same,binding signal,CRX,"1.59 fold enrichment (6-mer frequency, TF over GST control)"
same,binding signal,ETV1,"1.22 fold enrichment (6-mer frequency, TF over GST control)"
same,binding signal,ERF,"1.27 fold enrichment (6-mer frequency, TF over GST control)"
same,binding signal,ETV3L,"1.25 fold enrichment (6-mer frequency, TF over GST control)"
same,binding signal,ETS2,"1.18 fold enrichment (6-mer frequency, TF over GST control)"
same,binding signal,SPDEF,"1.12 fold enrichment (6-mer frequency, TF over GST control)"
same,binding signal,ETV7,"1.28 fold enrichment (6-mer frequency, TF over GST control)"
same,binding signal,ELF5,"1.26 fold enrichment (6-mer frequency, TF over GST control)"
same,binding signal,ETV3,"1.22 fold enrichment (6-mer frequency, TF over GST control)"
same,binding signal,ETV6,"1.33 fold enrichment (6-mer frequency, TF over GST control)"
